Screening data from PubChem.
M1 ag parental – counter-screen for M1 agonists: effect in parental CHO-K1 cells; Fluo-8 calcium fluorescence; scaled to maximal ATP response, vehicle zero; activation, % at 3 µM; hit rate 0.48% among 360,000; AID 602248; in the data active = activation above about 15%;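 note: untransfected CHO-K1 host cells lacking M1 receptor as counterscreen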
CHO-K1 Ca antag – M1 antagonist counterscreen hit in parental CHO-K1 cells; ATP-induced calcium, Fluo-8 fluorescence; inhibition, % at 3 µM; hit rate 0.6% among 360,000; AID 602250;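 active = inhibition above a per-plate cutoff, the plate's mean sample inhibition plus 3 SD, cut at about 24% in these data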;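 note: 0% = DMSO plus EC80 ATP and 100% = DMSO alone without ATP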
CHRM1 agonist – agonists of human M1 muscarinic receptor. P11229. CHO-K1 hM1, Fluo-8 calcium fluorescence, agonist mode; 0% DMSO, 100% acetylcholine EC100. activation, % at 3 µM. hit rate 0.33% among 360,000. AID 588814;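 active = activation above the run's mean compound activation plus 3 SD, cut at about 16% in these data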;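 note: peak over basal fluorescence ratio within a 140 s kinetic read after compound addition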
Target sequence (P11229 whole entry, looked up): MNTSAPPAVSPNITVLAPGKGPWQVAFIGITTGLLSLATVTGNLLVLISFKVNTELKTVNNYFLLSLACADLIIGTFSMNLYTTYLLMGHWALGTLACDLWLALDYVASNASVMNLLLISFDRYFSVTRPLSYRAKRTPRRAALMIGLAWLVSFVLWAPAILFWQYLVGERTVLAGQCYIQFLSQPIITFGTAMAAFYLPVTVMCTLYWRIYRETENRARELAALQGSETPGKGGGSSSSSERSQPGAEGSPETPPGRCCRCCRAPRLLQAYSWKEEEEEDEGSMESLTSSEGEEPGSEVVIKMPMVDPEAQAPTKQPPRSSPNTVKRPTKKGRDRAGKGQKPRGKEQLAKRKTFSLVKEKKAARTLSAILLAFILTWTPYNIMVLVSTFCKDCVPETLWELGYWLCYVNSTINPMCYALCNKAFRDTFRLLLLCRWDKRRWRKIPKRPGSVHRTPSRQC
M1 PAM – positive allosteric modulators of human M1 muscarinic receptor; hit rate 0.088% among 360,000; activation, % at 3 µM; AID 588819; P11229; CHO-K1 hM1, Fluo-8 calcium fluorescence, ACh EC20; 0% = ACh EC20, 100% = maximal ACh; in the data active = activation above about 19%, passing the limit was not always enough
M1 PAM parental – counter-screen for M1 PAMs: effect in parental CHO-K1 cells; activation, % at 3 µM; AID 602247; ATP EC20, Fluo-8 calcium fluorescence; 0% at ATP EC20, 100% at ATP max; hit rate 0.02% among 360,000;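 active = activation above the run cutoff, the mean activation of all test compounds plus 3 SD, cut at about 40% in these data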;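 note: peak over basal fluorescence ratio in a 140 s read after ATP addition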
CHRM1 antagonist – human CHRM1 antagonism; AID 588852; inhibition, % at 3 µM; P11229; CHO-K1 hM1, Fluo-8 calcium fluorescence, ACh EC80 antagonist; hit rate 1.3% among 360,000;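 active = percent inhibition above its own plate's cutoff, namely the mean of that plate's compound wells plus 3 SD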;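 note: peak over basal fluorescence ratio during 140 s after agonist addition; 0% = ACh EC80 plus DMSO and 100% = DMSO alone without agonist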
Numbers without * were called inactive; . = no result shown. The list is not random: actives were taken first. Their share in the collection is about 2.3%.

SMILES	M1 ag parental	CHO-K1 Ca antag	CHRM1 agonist	M1 PAM	M1 PAM parental	CHRM1 antagonist
CN(C)CCCN(C(=O)c1ccco1)c1nc2c(F)cc(F)cc2s1	0.8	-10.5	7.1	2.0	-9.5	2.9
CCCCn1c2ccc(F)cc2c2nnc(SCCN3CCOCC3)nc21	2.5	3.6	-8.1	1.4	7.3	-1.8
CC1CC(C)CN(S(=O)(=O)c2ccc(NC(=O)[C@@H]3CCCN3C(=O)c3cccs3)cc2)C1 (stereo partly specified)	-0.2	-10.1	-7.4	-22.4	13.8	29.6*
COc1cc2c(cc1OC)C(c1ccc([N+](=O)[O-])cc1)N(C(C)=O)CC2 (stereo unspecified)	15.8*	-2.7	3.8	0.2	15.7	-3.4
Cc1ccc(S(=O)(=O)N2CCN(c3cc4c(cc3[N+](=O)[O-])n(C)c(=O)n4C)CC2)cc1	7.9	-2.2	0.2	-22.5	5.4	52.1*
CCN1C[C@@H]2[C@@H]3C(=O)N(C)C(=O)[C@@H]3[C@](C)(C1=O)N2C(=O)c1ccc(Cl)c(Cl)c1	0.0	-6.8	-3.7	-1.4	-14.0	-0.5
COCCNC(=S)N(CCO)Cc1cc2cc3c(cc2[nH]c1=O)OCO3	1.0	-4.6	-5.3	2.1	11.5	3.3
COc1cccc(C(=O)N(CN2CCCC2=O)c2ccccc2OC)c1	-0.3	27.8*	-0.6	4.6	-7.9	3.4
COCCCNC(=O)N1c2ccccc2Sc2ccccc21	1.1	-6.3	-7.3	19.3	14.7	-20.6
Cc1c(NC(=S)NC(=O)c2ccccc2Cl)c(=O)n(-c2ccccc2)n1C	0.3	-3.1	-4.8	28.8*	9.4	-2.9
COc1ccc(C(=O)c2cn[nH]c2-c2cc(C)ccc2O)cc1	5.6	-7.5	-2.1	-3.2	-15.2	4.5
C(=N\Nc1nc(-c2ccccc2)cs1)/c1ccncc1	0.8	-8.8	-11.7	9.4	22.4	-5.5
COc1ccccc1NS(=O)(=O)c1ccc(C)c(C(=O)N2CCCC2)c1	0.1	-19.9	1.7	26.0*	8.4	-17.6
O=C(CSc1nc2[nH]ncc2c(=O)n1-c1ccccc1)NCc1cccs1	0.4	-13.5	-4.3	3.7	17.6	-1.6
O=C(c1cc(COc2ccc(F)cc2Cl)on1)N1CCN(C2CCCCC2)C(=O)C1	20.9*	17.3	2.4	-14.4	-18.6	28.4*
O=c1[nH]c(=S)[nH]c2c1[C@H](CCc1cccc(Cl)c1)O[C@H](C1CCCC1)C2	1.9	-31.5	.	.	40.6*	.
Cn1c(=O)cc(OCC(=O)N2CCC(N3CCCCC3)CC2)c2ccccc21	0.0	1.0	-12.2	2.9	3.3	-1.9
C[C@H](CO)N1C[C@H](C)[C@@H](CN(C)S(=O)(=O)c2cccc(F)c2)Oc2ncc(Br)cc2C1=O	1.2	-18.3	-8.2	7.0	16.8	-14.7
CC(C)OC(=O)CSc1nnc(-c2ccccc2)n1N	0.3	-8.2	-4.7	11.0	24.5	-6.1
Cc1ccc(CNC(=O)CNC(=O)[C@@H]2Cc3ccccc3CN2C(=O)OC(C)(C)C)cc1	-0.2	0.4	-5.0	-0.7	4.0	-4.6
CCCCCCCCCCC[N+](C)(C)CC/C=C1/c2ccccc2Sc2ccc(Cl)cc21	2.9	-14.3	-9.5	-29.6	3.4	99.4*
CC1=C(NCCc2ccccc2)CCC1=O	1.2	-7.0	-5.9	-0.5	19.3	-27.7
Cc1ccc(C(=O)NC2CCN(CC(=O)Nc3ccccc3Cl)CC2)cc1	15.6*	0.1	1.0	9.4	4.9	-17.0
CN1CCN(C2Cc3cc(F)ccc3Sc3ccc(Cl)cc32)CC1 (stereo unspecified)	4.9	-16.8	-1.4	-26.3	13.7	100.0*
CCCCOc1ccc(S(=O)(=O)N2CCN(c3ccc(N4CCN(CC)CC4)nn3)CC2)cc1	2.2	-7.7	-5.3	-5.0	4.8	-7.3
SMILES	M1 ag parental	CHO-K1 Ca antag	CHRM1 agonist	M1 PAM	M1 PAM parental	CHRM1 antagonist
CCC1(c2ccc(F)cc2)NC(=O)N(CC(=O)N2c3ccccc3CC2C)C1=O (stereo unspecified)	12.3	-18.8	26.9*	-1.1	13.9	5.6
CNc1cc(C(=O)Nc2cccc(OCc3ccccc3)c2)ncn1	0.5	-18.8	-2.2	4.5	12.4	-6.4
Cc1nn(Cc2ccccc2)c(C)c1NC(=O)Cn1nc([N+](=O)[O-])c(Cl)c1C	1.4	-24.5	-1.6	-0.1	10.3	-3.9
COc1cccc(NC(=O)Nc2nc(SC)ns2)c1	14.2	19.8	6.3	0.3	-12.3	6.0
O=[N+]([O-])c1ccccc1S(=O)(=O)N1CCSCC1	1.2	-18.8	-4.3	6.3	8.2	-7.9
CC(=O)Cn1c(N2CCC(Cc3ccccc3)CC2)nc2c1c(=O)[nH]c(=O)n2C	-0.5	-17.1	-1.0	21.5*	23.3	-48.5
COC(=O)c1c(C)[nH]c(C(=O)C(C)OC(=O)c2ccco2)c1C (stereo unspecified)	1.8	-14.7	-1.2	2.9	10.5	4.0
CCN(CC)S(=O)(=O)c1cc(C(=O)NC2CCCCC2)ccc1C	1.0	-6.8	-5.8	7.3	15.8	-7.2
CC(=O)Nc1cccc(-c2ccnc3c2CC(C(=O)NCc2ccc(F)c(F)c2)O3)c1 (stereo unspecified)	1.9	7.6	4.0	5.7	1.0	-15.0
CC(NCCCOc1cccc2ccccc12)c1ccccc1 (stereo unspecified)	28.3*	4.8	3.0	8.7	11.1	-6.0
O=C(COC(=O)C12CC3CC(CC(Br)(C3)C1)C2)N1CCOCC1	16.6*	12.1	-9.3	8.5	12.2	0.9
OC(c1ccccc1)C(NCCNCc1ccccc1)c1ccccc1 (stereo unspecified)	1.4	-3.1	-9.4	-24.3	4.0	38.3*
CCOC(=S)SCC(=O)Nc1nc(-c2ccc(Br)cc2)cs1	2.0	-5.2	-4.2	3.9	10.6	32.5*
O=C(CNC(=O)c1ccc(Br)o1)Nc1cccc(S(=O)(=O)N2CCOCC2)c1	0.3	-2.8	-1.2	11.4	-2.0	-3.9
C[C@H](CO)N1C[C@H](C)[C@H](CN(C)S(=O)(=O)c2ccc(Cl)cc2)OCc2ccccc2-c2c(n(C)c3ccccc23)C1=O	0.1	-5.7	-0.8	10.5	18.4	-3.5
CC(C)(C)NCC(O)(c1ccc(Cl)cc1)c1ccc(Cl)cc1	2.4	-5.2	-14.5	4.4	14.5	-10.7
COC(=O)c1cc(CSc2nc3ccccc3c(=O)n2C)oc1C	13.5	14.6	-4.9	-31.2	-5.5	66.6*
CCOC(=O)Nc1ccc2c(c1)N(C(=O)CCN(C)C)c1ccccc1S2	0.4	-4.2	-4.9	-21.7	20.4	51.1*
CC1(C(=O)Nc2cccc(NS(C)(=O)=O)c2)Cc2c(-c3ccc(C(N)=O)cc3)ccnc2O1 (stereo unspecified)	0.4	3.7	-1.8	1.3	-2.3	-1.5
